# The supplement of paper PMC10849652
# About 7,900 targets were measured; listed, in parts, are those with a hit and a random draw of the rest. About 0.6% of all pairs of compound and target were hits. A number with no mark means an inactive call.
# How the values were obtained:
# Experiment in all cases: log2 fold change, soluble protein after heating vs DMSO (PISA); higher = thermal stabilisation; K562 cells, 10 uM, 30 min; active = over 0.2 and 3.5 SD of the protein, either way, in both replicates (recomputed)
# IRAK-1-4 Inhibitor I = compound: C1COCCN1CCN2C3=CC=CC=C3N=C2NC(=O)C4=CC(=CC=C4)[N+](=O)[O-] [IRAK-1-4 Inhibitor I]
# Summary of the method: (§1)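 Quantification of soluble protein used TMTpro 16plex LC-MS/MS, with channel sums equalised. Samples were the supernatant after 21,000xg for 90 min of pooled aliquots from K562 cells (2×10^6 cells/mL) treated with 10 μM compound for 30 min, heated for 3 min over 48°C-58°C, and extracted in PBS with 0.5% NP-40 at 4°C. Values, from duplicates, describe thermal stability against control samples on a log2 fold-change scale.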
# ibrutinib = compound: C=CC(=O)N1CCC[C@@H](n2nc(-c3ccc(Oc4ccccc4)cc3)c3c(N)ncnc32)C1 [ibrutinib]
# Summary of the method: as §1
# [1] = compound: CC(=O)c1cnc2ccc(-c3cc(Cl)c(O)c(Cl)c3)nc2c1N[C@H]1CC[C@H](CN(C)C)CC1
# Summary of the method: as §1
# ralimetinib = compound: CC(C)(C)Cn1c(N)nc2ccc(-c3[nH]c(C(C)(C)C)nc3-c3ccc(F)cc3)nc21 [ralimetinib]
# Summary of the method: as §1
# [2] = compound: CC(C)(O)CC(=O)NCCn1ccc2ncnc(Nc3ccc(Oc4cccc(C(F)(F)F)c4)c(Cl)c3)c21
# Summary of the method: as §1
# [3] = compound: CC(C)C1=C2N=C(C=C(N2N=C1)NCC3=CC=CC=C3)NCCCCCCN
# Summary of the method: as §1
# [4] = compound: CC(C)C[C@@H](C=O)NC(=O)[C@H](CC(C)C)NC(=O)[C@H](CC(C)C)NC(=O)OCc1ccccc1
# Summary of the method: as §1
# pinometostat = compound: CC(C)N(C[C@H]1O[C@@H](n2cnc3c(N)ncnc32)[C@H](O)[C@@H]1O)[C@H]1C[C@@H](CCc2nc3cc(C(C)(C)C)ccc3[nH]2)C1 [pinometostat]
# Summary of the method: as §1
# [5] = compound: CC1=C(C(CC(=O)N1)C2=CC=C(C=C2)C(F)(F)F)C(=O)NC3=C(C=C4C(=C3)C=NN4)F
# Summary of the method: as §1
# [6] = compound: CC1=C(C2=C(C=C1)C(=O)C3=CC=CC=C3N2CCCN)C
# Summary of the method: as §1
# [7] = compound: CC1=C(C=C(C=C1)NC(=O)C2=CC(=CC=C2)C(C)(C)C#N)NC3=CC4=C(C=C3)N=CN(C4=O)C
# Summary of the method: as §1
# [8] = compound: CC1=C(C=C(C=C1)NC(=O)C2=CC(=CC=C2)N(C)C)NC(=O)C3=CC=C(C=C3)O
# Summary of the method: as §1
# [9] = compound: CC1=CC=C(C=C1)SC2=C3C=C(SC3=CN=C2)C(=O)N
# Summary of the method: as §1
# [10] = compound: CC1=NC(=CC=C1)C2=C(N=C(N2)C(C)(C)C)C3=CC4=NC=CN=C4C=C3
# Summary of the method: as §1
# Nexturastat A = compound: CCCCN(Cc1ccc(C(=O)NO)cc1)C(=O)Nc1ccccc1 [Nexturastat A]
# Summary of the method: as §1
# vemurafenib = compound: CCCS(=O)(=O)Nc1ccc(F)c(C(=O)c2c[nH]c3ncc(-c4ccc(Cl)cc4)cc23)c1F [vemurafenib]
# Summary of the method: as §1
# [11] = compound: CCCS(=O)(=O)Nc1ccc(F)c(C(=O)c2c[nH]c3ncc(Cl)cc23)c1F
# Summary of the method: as §1
# [12] = compound: CCCc1cc(C)[nH]c(=O)c1CNC(=O)c1cc(-c2ccnc(N3CCN(C)CC3)c2)cc2c1cnn2C(C)C
# Summary of the method: as §1
# givinostat = compound: CCN(CC)Cc1ccc2cc(COC(=O)Nc3ccc(C(=O)NO)cc3)ccc2c1 [givinostat]
# Summary of the method: as §1
# barasertib = compound: CCN(CCCOc1ccc2c(Nc3cc(CC(=O)Nc4cccc(F)c4)[nH]n3)ncnc2c1)CCOP(=O)(O)O [barasertib]
# Summary of the method: as §1
# Chain of UniProt Q99816 (Q99816 whole entry, looked up): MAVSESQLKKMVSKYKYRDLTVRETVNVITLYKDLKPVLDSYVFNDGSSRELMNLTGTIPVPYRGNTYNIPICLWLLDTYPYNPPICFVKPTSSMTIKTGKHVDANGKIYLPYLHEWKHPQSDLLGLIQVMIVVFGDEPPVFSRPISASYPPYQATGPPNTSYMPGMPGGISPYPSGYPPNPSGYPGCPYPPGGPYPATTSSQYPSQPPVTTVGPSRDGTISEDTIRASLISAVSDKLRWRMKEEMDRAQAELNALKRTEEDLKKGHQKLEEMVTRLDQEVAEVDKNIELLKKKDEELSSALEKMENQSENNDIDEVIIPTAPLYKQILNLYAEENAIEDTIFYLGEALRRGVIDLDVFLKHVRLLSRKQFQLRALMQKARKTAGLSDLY
# Chain of UniProt Q9BZH6 (Q9BZH6 whole entry, looked up): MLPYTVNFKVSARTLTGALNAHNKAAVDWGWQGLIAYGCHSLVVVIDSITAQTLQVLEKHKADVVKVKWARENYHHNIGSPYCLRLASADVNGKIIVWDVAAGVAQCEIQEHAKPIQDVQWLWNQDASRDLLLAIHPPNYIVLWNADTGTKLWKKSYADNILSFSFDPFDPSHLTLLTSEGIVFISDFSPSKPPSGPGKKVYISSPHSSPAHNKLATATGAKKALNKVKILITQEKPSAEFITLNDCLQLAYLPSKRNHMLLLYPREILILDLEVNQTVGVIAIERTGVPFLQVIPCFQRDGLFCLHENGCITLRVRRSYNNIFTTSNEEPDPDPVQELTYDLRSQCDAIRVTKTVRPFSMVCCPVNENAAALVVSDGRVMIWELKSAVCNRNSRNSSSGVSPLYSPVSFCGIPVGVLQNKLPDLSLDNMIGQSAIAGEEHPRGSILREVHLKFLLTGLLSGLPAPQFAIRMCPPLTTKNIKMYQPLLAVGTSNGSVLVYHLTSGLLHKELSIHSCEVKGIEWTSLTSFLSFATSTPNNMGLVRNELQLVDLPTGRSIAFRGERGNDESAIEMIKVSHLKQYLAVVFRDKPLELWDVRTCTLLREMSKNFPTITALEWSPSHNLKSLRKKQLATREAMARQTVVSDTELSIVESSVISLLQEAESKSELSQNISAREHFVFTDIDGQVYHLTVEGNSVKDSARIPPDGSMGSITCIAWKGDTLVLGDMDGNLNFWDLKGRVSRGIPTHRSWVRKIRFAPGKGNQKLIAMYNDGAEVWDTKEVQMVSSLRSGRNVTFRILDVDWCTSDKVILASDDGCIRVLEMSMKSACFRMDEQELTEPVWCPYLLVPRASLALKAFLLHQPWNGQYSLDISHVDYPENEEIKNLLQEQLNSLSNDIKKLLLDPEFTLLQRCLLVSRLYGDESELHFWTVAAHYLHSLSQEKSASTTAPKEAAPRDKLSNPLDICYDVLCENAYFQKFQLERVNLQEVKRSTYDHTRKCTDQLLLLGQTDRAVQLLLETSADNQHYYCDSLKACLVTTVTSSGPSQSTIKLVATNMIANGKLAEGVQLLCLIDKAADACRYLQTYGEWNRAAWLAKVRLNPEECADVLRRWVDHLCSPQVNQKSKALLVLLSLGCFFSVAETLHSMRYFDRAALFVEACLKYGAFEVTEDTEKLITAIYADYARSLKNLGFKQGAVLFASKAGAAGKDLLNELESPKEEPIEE
# Chain of UniProt O43379 (O43379 whole entry, looked up): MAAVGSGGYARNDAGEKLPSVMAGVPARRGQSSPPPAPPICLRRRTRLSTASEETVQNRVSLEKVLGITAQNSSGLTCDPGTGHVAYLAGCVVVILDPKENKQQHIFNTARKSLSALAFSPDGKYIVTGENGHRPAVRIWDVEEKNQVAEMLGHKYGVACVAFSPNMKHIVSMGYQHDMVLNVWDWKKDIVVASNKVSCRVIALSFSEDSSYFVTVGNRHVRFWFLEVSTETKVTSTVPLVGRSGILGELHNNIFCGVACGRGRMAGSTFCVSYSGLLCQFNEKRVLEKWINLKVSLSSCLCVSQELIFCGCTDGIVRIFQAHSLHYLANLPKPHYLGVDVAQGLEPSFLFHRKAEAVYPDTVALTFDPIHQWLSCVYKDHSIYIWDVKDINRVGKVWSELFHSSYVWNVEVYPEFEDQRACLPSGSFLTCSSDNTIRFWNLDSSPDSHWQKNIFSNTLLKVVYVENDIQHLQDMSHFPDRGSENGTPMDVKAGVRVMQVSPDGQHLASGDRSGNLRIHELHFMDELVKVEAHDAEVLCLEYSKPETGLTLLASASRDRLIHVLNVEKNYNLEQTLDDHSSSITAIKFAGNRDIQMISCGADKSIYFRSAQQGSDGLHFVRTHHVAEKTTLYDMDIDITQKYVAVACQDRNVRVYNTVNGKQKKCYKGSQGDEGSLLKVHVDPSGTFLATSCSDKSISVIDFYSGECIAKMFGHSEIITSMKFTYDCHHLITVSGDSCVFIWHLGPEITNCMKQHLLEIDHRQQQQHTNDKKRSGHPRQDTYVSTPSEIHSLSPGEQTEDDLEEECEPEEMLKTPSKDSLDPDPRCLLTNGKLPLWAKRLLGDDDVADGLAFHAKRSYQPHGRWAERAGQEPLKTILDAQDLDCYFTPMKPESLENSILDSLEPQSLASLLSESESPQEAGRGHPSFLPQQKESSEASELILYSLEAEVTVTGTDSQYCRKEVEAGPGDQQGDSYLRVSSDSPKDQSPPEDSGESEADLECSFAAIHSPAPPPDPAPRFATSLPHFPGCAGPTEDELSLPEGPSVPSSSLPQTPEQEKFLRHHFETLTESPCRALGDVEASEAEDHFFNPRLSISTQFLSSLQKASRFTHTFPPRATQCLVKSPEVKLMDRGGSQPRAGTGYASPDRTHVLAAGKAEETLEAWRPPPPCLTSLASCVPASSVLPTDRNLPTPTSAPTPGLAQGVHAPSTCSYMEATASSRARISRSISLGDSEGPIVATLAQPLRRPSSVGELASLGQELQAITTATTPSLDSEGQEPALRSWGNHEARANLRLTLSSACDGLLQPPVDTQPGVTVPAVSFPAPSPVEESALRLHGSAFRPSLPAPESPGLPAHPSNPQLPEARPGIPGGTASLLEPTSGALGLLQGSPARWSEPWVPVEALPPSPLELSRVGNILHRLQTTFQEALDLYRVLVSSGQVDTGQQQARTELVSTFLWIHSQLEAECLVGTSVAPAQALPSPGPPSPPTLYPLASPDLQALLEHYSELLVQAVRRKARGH
# Chain of UniProt Q92973 (Q92973 whole entry, looked up): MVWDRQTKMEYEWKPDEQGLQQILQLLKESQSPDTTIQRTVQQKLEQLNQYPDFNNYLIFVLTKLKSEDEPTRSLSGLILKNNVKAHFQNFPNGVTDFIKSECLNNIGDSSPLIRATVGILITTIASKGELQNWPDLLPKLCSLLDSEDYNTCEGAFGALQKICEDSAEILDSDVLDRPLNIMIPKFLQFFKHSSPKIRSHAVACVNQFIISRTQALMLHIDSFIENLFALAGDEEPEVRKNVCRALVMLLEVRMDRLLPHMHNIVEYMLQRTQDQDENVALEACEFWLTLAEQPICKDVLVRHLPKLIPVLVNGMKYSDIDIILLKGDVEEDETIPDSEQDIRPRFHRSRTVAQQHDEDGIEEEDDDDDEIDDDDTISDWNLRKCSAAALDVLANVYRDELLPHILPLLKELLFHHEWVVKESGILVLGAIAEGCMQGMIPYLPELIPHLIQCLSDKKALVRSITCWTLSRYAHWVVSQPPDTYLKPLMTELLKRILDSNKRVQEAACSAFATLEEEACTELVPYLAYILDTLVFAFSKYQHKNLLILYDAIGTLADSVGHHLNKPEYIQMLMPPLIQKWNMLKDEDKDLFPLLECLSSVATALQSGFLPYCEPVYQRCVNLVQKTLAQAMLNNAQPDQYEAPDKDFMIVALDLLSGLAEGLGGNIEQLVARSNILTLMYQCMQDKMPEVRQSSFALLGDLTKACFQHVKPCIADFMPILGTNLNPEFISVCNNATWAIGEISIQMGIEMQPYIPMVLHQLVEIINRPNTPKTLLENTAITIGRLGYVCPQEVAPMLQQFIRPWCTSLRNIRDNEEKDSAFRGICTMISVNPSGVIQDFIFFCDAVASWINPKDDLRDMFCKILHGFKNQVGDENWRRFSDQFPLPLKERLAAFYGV
# Chain of UniProt Q9UBK9 (Q9UBK9 whole entry, looked up): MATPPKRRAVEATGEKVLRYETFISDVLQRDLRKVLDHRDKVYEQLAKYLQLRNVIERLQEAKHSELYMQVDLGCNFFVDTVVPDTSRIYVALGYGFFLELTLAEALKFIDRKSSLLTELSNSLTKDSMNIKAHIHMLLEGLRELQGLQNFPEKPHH
# Chain of UniProt Q9UL33 (Q9UL33 whole entry, looked up): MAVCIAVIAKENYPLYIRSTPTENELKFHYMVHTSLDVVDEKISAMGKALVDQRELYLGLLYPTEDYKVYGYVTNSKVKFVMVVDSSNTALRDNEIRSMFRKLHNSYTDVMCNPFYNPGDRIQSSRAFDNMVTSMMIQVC
# Chain of UniProt Q8NCE0 (Q8NCE0 whole entry, looked up): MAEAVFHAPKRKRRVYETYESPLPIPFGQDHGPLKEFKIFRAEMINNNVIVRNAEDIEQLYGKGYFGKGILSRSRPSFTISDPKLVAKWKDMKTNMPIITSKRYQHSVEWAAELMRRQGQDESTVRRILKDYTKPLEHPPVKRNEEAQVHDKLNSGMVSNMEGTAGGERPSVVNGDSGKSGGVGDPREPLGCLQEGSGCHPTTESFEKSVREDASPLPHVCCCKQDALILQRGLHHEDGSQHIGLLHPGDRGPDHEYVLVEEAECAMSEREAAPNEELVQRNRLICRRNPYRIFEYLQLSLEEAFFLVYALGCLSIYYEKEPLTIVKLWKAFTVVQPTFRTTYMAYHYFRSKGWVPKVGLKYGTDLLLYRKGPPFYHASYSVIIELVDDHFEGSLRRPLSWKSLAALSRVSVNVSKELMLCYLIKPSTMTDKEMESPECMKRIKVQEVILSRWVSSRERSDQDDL
# Chain of UniProt Q9BUB7 (Q9BUB7 whole entry, looked up): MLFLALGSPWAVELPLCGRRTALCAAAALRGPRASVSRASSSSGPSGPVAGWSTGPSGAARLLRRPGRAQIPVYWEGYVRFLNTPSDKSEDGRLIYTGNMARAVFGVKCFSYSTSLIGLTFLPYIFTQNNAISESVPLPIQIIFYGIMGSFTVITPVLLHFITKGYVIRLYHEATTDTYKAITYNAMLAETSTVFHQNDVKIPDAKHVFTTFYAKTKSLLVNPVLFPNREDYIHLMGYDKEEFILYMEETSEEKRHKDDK
Target,log2 fold change (IRAK-1-4 Inhibitor I),log2 fold change (ibrutinib),log2 fold change [1],log2 fold change (ralimetinib),log2 fold change [2],log2 fold change [3],log2 fold change [4],log2 fold change (pinometostat),log2 fold change [5],log2 fold change [6],log2 fold change [7],log2 fold change [8],log2 fold change [9],log2 fold change [10],log2 fold change (Nexturastat A),log2 fold change (vemurafenib),log2 fold change [11],log2 fold change [12],log2 fold change (givinostat),log2 fold change (barasertib)
TPR (UniProt P12270),0.03,-0.048,0.247,0.058,0.121,0.091,0.024,-0.001,-0.045,-0.122,-0.001,0.023,-0.069,-0.047,-0.048,0.031,0.012,0.003,-0.08,0
TNPO1 (UniProt Q92973),0.01,0.001,0.043,-0.01,-0.029,-0.193,-0.011,-0.006,0.032,-0.231 (active),0.041,0,0.037,0,-0.017,0.015,0.064,-0.009,0.015,-0.005
WDR11 (UniProt Q9BZH6),0.009,-0.112,-0.01,-0.068,-0.018,-0.056,-0.047,0,0.069,0.065,-0.004,0.057,-0.008,-0.016,-0.097,-0.089,-0.084,-0.105,0.035,0.034
TMEM120A (UniProt Q9BXJ8),-0.066,-0.183,-0.068,-0.003,-0.429,-0.006,-0.078,0.093,-0.065,0.051,0.181,0.007,0.115,-0.004,-0.259,0.06,0.085,-0.007,0.116,-0.006
TRAPPC2L (UniProt Q9UL33),-0.013,0.003,-0.004,-0.125,-0.11,-0.083,0.24,0.001,0.062,0.014,0,-0.135,0.133,0.045,0.003,0.076,0.11,0.055,-0.123,0.05
U2AF1 isoform 2 (UniProt Q01081),-0.133,0.073,-0.519 (active),0,0.042,-0.083,0.022,-0.04,-0.062,0.169,-0.011,-0.078,-0.01,0.091,0.011,0.074,0.071,-0.009,0.022,0.009
TRAPPC6B (UniProt Q86SZ2),-0.022,0.032,-0.001,-0.015,-0.138,0.032,0.032,-0.036,0.004,0.004,0.022,-0.01,0.049,0.07,-0.097,0.009,0.02,-0.063,-0.02,0.008
UXT isoform 2 (UniProt Q9UBK9),0.103,-0.033,-0.019,-0.031,-0.005,0.316,0.082,-0.141,-0.016,0.194,0.008,0.003,0.039,-0.074,0.904 (active),-0.023,-0.013,0.041,0.211,0.022
TMEM70 (UniProt Q9BUB7),0.07,0.068,-0.034,-0.044,-0.095,0.13,0.028,0.019,-0.034,0.086,0.006,0.051,0.051,0.005,-0.012,-0.011,0.029,-0.053,-0.164,0.047
TOMM20 (UniProt Q15388),0.006,0,0.003,-0.017,0.118,-0.343 (active),0.047,0.022,-0.021,0.018,0.058,0.044,0.04,-0.019,0.019,-0.024,0.092,0.026,0.011,0.021
WDR62 isoform 4 (UniProt O43379),0.085,-0.069,-0.579 (active),0.003,-0.003,-0.085,0.042,0.062,0.063,-0.176,-0.123,-0.015,-0.055,-0.033,0.029,0.008,0.053,-0.014,0.022,0.032
WDR18 (UniProt Q9BV38),-0.005,-0.03,-0.007,0.064,0.025,0.008,-0.102,0.028,0.011,-0.962 (active),-0.042,0.08,0.016,0.014,-0.035,0.04,-0.003,0.004,-0.025,0.013
TTI2 (UniProt Q6NXR4),-0.032,-0.006,0.005,0.033,-0.196,-0.079,0.032,0.016,-0.044,0.033,0.021,-0.039,0.024,0.023,0.113,0.047,0.06,-0.018,0.135,-0.028
TSG101 (UniProt Q99816),0.05,0.004,-0.017,-0.005,-0.025,-0.146,0.031,-0.003,0.001,-0.012,0,-0.011,-0.001,0.025,-0.017,0.021,0.024,-0.057,0.035,0.046
WDR47 (UniProt O94967),-0.089,0.055,0.028,-0.005,-0.03,0.028,-0.048,-0.017,0.024,0.015,-0.031,-0.031,0.07,0.127,-0.048,-0.023,-0.045,-0.004,0.004,-0.007
TSEN2 (UniProt Q8NCE0),0.073,-0.022,-0.116,-0.034,-0.127,0.033,-0.001,0.004,0.055,0.027,0.306 (active),0.015,0.014,-0.02,-0.013,0.058,0.063,0.097,0.012,0.073
